Rows were chosen to be rich in hits. Some 1.6% of all compounds tested hit in one or more screens of this group.
KCNQ2 pot: potentiators of rat KCNQ2 potassium channel; AID 2239, 2010; CHO-K1 KCNQ2, FluxOR thallium flux fluorescence; active compounds read high; B-score at 10 µM; Potassium voltage-gated channel subfamily KQT member 2 (Rattus norvegicus), O88943; 0.54% of 310,000 active;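 active means fluorescence ratio B-score at least 3 SD of library B-scores, with initial fluorescence B-score within 3 of them, cut at about 5.3 in these data; same plate scores as AID 2156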;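 further: B-score of peak minus minimum over baseline fluorescence ratio after K+ and Tl+ stimulus; positive B-score means potentiation of KCNQ2 with more thallium influx and brighter signal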
KCNQ2 block: rat KCNQ2 potassium channel inhibitors, primary screen, cell-based, CHO-K1, FluxOR thallium flux, B-score; Potassium voltage-gated channel subfamily KQT member 2 (Rattus norvegicus), O88943; AID 2156, 2009; B-score at 10 µM; 1.1% of 310,000 active; 20 min; active compounds read low;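 active means fluorescence ratio B-score at most minus 3 library SDs, with starting brightness B-score within 2 library SDs, cut at about -5.5 in these data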
Kir21 confirm: mouse Kir2.1 channel blockers, retest, confirmation, cell-based, FluxOR thallium flux, duplicate. shares compounds with KCNQ2 pot. Kir2.1-expressing cells, FluxOR thallium flux fluorescence; active compounds read low. Tl flux remaining, % of negative control (active compounds read low), % at 10 µM. 41% of 2,300 active. AID 2032, 2009;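 active means Primary-screen hit whose thallium flux fell at least 3 control SD below untreated wells in both duplicates, with normal baseline fluorescence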;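 further: 0% = blank wells without stimulus and 100% = stimulated no-compound controls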
HEK293 Tl flux: alters thallium flux in parental HEK293 cells, Kir2.1 counter-screen; shares compounds with KCNQ2 pot; FluxOR thallium flux fluorescence; 0% = unstimulated blank wells; FluxOR signal as % of negative control (100 = no effect), % at 10 µM; 19% of 2,300 active; AID 2105;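 active means dye signal at least 3 control SD above or below untreated wells in both duplicates, raw fluorescence within 3, either direction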;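 further: percent is based on the flux ratio of peak minus minimum fluorescence over baseline F0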
CHO-K1 Tl ctr: nonspecific thallium flux increase in parental CHO-K1, confirmation, counter-screen for KCNQ2 potentiator project, cell-based, FluxOR thallium flux, duplicate; shares compounds with KCNQ2 pot; parental CHO-K1 cells, FluxOR thallium flux fluorescence; zero = vehicle mean+3SD, 100% = vehicle-minus-blank window; activity increase over 3SD of controls, % at 10 µM; 43% of 1,200 active;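 active means signal rise of at least 3 SD above the untreated control mean, in both duplicate wells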;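 further: counter screen of KCNQ2 potentiator hits so any rise reflects channel-independent effects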
KCNQ1 sel pot: human KCNQ1 channel potentiation off-target, confirmation, selectivity assay for KCNQ2 potentiator project, cell-based, CHO, FluxOR thallium flux | shares compounds with KCNQ2 pot | CHO KCNQ1 stable, FluxOR thallium flux fluorescence; beyond 3SD, as % of vehicle-control signal | activation over 3SD threshold, % at 10 µM | 28% of 1,200 active;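 active means fluorescence ratio rise of at least 3 SD of vehicle wells above their mean, in both replicate wells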;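 further: 0% = vehicle mean plus 3 SD and 100% = vehicle minus unstimulated blank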
KCNQ2 pot confirm: rat KCNQ2 channel potentiators, confirmation, cell-based, CHO, FluxOR thallium flux, duplicate; shares compounds with KCNQ2 pot; CHO-KCNQ2 cells, FluxOR thallium flux fluorescence; potentiation, less the hit threshold, % at 10 µM; 68% of 1,200 active; AID 2287, 2010;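 active means fluorescence ratio rising 3 SD or more over the vehicle control mean in both replicates, plus primary screen hit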;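 further: peak minus minimum thallium fluorescence divided by baseline after K/Tl stimulus; 0% = vehicle mean plus 3 SD and 100% = vehicle minus unstimulated blank difference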
Kir2-1 sel: mouse Kir2.1 channel activation off-target, confirmation, selectivity assay for KCNQ2 potentiator project, cell-based, HEK293, FluxOR thallium flux | shares compounds with KCNQ2 pot | HEK293 Kir2.1, FluxOR thallium flux fluorescence | activity over 3SD threshold, % at 10 µM | 2% of 1,200 active | AID 2345, 2010;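 active means fluorescence ratio rise of at least 3 SD above the vehicle-control mean, seen in both replicates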;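 further: 0% = vehicle mean plus 3 SD and 100% = vehicle minus no-stimulus blank window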
KCNQ2 W236L MoA: potentiators of retigabine-insensitive KCNQ2 W236L, mechanism study for KCNQ2 potentiator project, cell-based, rat KCNQ2 W236L, CHO, automated patch clamp. shares compounds with KCNQ2 pot. 10% of 940 active. current increase over 3SD of negative controls (%), active compounds read high, % at 25 µM. automated patch clamp current. AID 2558, 2010;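 active means current increase at least 3 SD of the untreated controls above them in both duplicate recordings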
Target sequence (O88943 whole entry W236L, looked up): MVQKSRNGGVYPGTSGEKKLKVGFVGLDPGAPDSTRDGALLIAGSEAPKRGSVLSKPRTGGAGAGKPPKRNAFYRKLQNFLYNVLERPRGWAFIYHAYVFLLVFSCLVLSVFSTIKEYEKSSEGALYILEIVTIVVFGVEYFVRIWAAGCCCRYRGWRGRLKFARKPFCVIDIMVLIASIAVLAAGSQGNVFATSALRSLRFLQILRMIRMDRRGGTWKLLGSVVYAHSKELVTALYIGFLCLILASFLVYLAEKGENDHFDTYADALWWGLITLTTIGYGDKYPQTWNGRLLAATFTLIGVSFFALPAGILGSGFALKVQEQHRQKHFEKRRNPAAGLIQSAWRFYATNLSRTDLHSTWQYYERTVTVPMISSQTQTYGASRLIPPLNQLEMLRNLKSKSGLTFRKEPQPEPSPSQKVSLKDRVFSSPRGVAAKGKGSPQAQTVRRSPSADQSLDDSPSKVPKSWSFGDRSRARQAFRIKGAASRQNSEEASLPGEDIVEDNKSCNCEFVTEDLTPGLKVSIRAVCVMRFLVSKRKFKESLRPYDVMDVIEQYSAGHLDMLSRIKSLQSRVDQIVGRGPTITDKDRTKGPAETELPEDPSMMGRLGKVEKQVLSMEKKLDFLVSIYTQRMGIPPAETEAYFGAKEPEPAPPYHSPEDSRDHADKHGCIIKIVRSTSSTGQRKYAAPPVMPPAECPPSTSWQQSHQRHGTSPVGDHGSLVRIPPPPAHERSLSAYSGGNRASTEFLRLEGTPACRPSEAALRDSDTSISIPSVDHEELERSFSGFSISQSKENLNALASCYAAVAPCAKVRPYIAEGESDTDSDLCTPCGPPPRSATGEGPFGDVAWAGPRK
Numbers without * were called inactive; i = inactive; nt = no result shown.

SMILES	KCNQ2 pot	KCNQ2 block	Kir21 confirm	HEK293 Tl flux	CHO-K1 Tl ctr	KCNQ1 sel pot	KCNQ2 pot confirm	Kir2-1 sel	others
Cc1ccc(C)c(-c2cc(C(=O)NCc3cccs3)c3ccccc3n2)c1	16*	i	i	72%*	8.2*	-14	32*	-37	KCNQ2 W236L MoA=i
COc1cc(CN(C)CC2CCCN(CCc3ccc(F)cc3)C2)c(Cl)cc1O (centres undefined)	0.49	i	nt	nt	nt	nt	nt	nt
COc1cc2c(cc1OC)n(CC(=O)NC1CCCCCC1)n1c(C)cc(=O)nc21	nt	i	nt	nt	nt	nt	nt	nt
C[C@@H](CSc1ccccc1)CN1CC[C@H](NC(=O)OCc2ccccc2)CCC1=O	nt	i	nt	nt	nt	nt	nt	nt
CCOC(=O)c1c(NS(=O)(=O)Cc2ccccc2)sc2c1CCCC2	nt	i	i	338%*	nt	nt	nt	nt
Cc1cccc(C(=O)NNC(=S)NC(=O)c2ccccc2)c1	0.69	i	nt	nt	nt	nt	nt	nt
Clc1ccc(COc2ccccc2CNCc2cccnc2)cc1	0.38	i	nt	nt	nt	nt	nt	nt
COc1ccccc1C(=O)N/C(=C\c1cn(C)c2ccccc12)C(=O)N1CCOCC1	nt	i	nt	nt	nt	nt	nt	nt
COc1ccc(CCNC(=O)CCCCCN2C(=O)[C@@H]3Cc4ccccc4CN3C2=O)cc1OC	nt	i	nt	nt	nt	nt	nt	nt
COc1cc(NC(=O)c2ccccc2)cc(OC)c1	17*	i	i	i	-16	-12	30*	-34	KCNQ2 W236L MoA=i
CCc1ccc(OCC(=O)NC2CCCCC2)c(Br)c1	23*	i	i	i	138*	-16	72*	-44	KCNQ2 W236L MoA=i
S=c1nc(Cc2ccc(Cl)cc2)[nH]c2ccccc12	11*	i	i	158%*	-8	-8	6.1*	-41	KCNQ2 W236L MoA=i
CC(C)CC(=O)NC(Nc1ccccc1F)C(Cl)(Cl)Cl (centres undefined)	nt	i	nt	nt	nt	nt	nt	nt
COc1ccc(CNCc2cccc(Oc3ccccc3)c2)cc1	2.1	i	10%*	i	nt	nt	nt	nt
COc1ccc(NC(=O)c2sc3nc(N4CCOCC4)c4c(c3c2N)CC(C)(C)OC4)cc1	nt	i	nt	nt	nt	nt	nt	nt
CC1C(=O)C(C)C(c2ccc3c(c2)OCO3)NC1c1ccc2c(c1)OCO2 (centres undefined)	nt	i	nt	nt	nt	nt	nt	nt
CC(=O)c1nnn(-c2nc(N)nc(N(c3ccccc3)c3ccccc3)n2)c1C	0.29	i	nt	nt	nt	nt	nt	nt
Cc1nc(C(F)(F)F)c(C(=O)N/N=C(\N)c2cccnc2)s1	nt	i	nt	nt	nt	nt	nt	nt
COCCNc1ccc(S(=O)(=O)N2CCCC2)cn1	1.7	i	nt	nt	nt	nt	nt	nt
CCn1c(=O)c(C(=O)NC(C)c2ccccc2)c(O)c2ccccc21 (centres undefined)	nt	i	nt	nt	nt	nt	nt	nt
O=c1c2cc(Cl)ccc2nc(-c2ccccc2Cl)n1O	2.5	i	nt	nt	nt	nt	nt	nt
CCC(NC(=S)NC1CCCCC1)c1ccc(C(C)C)cc1 (centres undefined)	14*	i	i	i	18*	-25	54*	-32	KCNQ2 W236L MoA=i
CC(C)(C)C(=O)Nc1cccc(OC(F)(F)C(F)Cl)c1 (centres undefined)	5.8*	i	i	i	-15	11*	30*	-40	KCNQ2 W236L MoA=i
O=C(NCc1ccncc1)/C(=C/c1cccc([N+](=O)[O-])c1)NC(=O)c1ccccc1	nt	i	nt	nt	nt	nt	nt	nt
COc1ccccc1C(=O)CN1C(=O)NC2(CCc3ccccc32)C1=O (centres undefined)	nt	i	nt	nt	nt	nt	nt	nt
COc1cc(C#N)ccc1OC(=O)C1CCN(C(=O)c2ccc(F)cc2)CC1	nt	i	nt	nt	nt	nt	nt	nt

Compound activity deposited in PubChem BioAssay by Johns Hopkins Ion Channel Center.
